Inconclusive results are not listed. Calls of active or inactive are those of the source. The call rests on the fitted dose curve; in most records, active means well fitted curve in the direction sought with a large enough effect; inconclusive means small, poorly fitted or top-dose-only effect, or another doubt; inactive means no such curve, though single readings can be large or run the other way.
Biological target: Polyunsaturated fatty acid lipoxygenase ALOX15 (Homo sapiens) (UniProt P16050)
Assay: Counterscreen qHTS for inhibitors of human arachidonate 12S-lipoxygenase (ALOX12): ALOX15 Assay; further: 0% is about no effect
Conditions: purified ALOX15 enzyme activity; series mostly up to 110 µM; activity change, negative = inhibition: at the top concentration
Outline: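 Xylenol orange–ferric complex formation, read as the 573 nm to 405 nm absorbance ratio, tracks product from 50 uM arachidonic acid turned over for 30 min at RT. Enzyme is 40 nM ALOX15, pH 7.5 HEPES buffer, compound-preincubated 15 min.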

Polyunsaturated fatty acid lipoxygenase ALOX15 (Homo sapiens), sequence (P16050 whole entry, looked up): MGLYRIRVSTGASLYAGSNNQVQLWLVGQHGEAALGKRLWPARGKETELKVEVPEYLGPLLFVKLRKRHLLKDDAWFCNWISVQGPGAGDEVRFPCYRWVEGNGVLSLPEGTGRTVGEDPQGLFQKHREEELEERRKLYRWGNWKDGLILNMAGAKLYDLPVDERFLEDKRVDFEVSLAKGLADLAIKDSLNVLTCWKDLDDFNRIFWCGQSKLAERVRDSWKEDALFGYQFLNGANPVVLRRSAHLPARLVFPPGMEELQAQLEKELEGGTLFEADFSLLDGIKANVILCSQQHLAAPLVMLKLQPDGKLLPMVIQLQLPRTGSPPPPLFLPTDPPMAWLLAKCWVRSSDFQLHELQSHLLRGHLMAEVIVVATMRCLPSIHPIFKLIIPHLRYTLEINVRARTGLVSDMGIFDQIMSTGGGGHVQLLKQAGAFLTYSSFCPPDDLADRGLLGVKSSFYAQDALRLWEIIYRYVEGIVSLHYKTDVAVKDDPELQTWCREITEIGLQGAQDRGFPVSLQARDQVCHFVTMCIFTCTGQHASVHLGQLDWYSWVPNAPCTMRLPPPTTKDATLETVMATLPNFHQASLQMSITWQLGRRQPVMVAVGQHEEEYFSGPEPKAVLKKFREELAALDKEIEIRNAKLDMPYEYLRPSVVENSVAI

Structure (SMILES)	activity change, negative = inhibition
COc1ccc(-n2nc3n(c2=O)CCN(C(=O)c2ccccn2)C3)cc1	-10.8% [at 146 µM] (inactive)
Cc1ccc(-c2ccc(C=O)cc2)cc1Cl	-10.5% [at 233 µM] (inactive)
CCOC(=O)N1CCC(NC)CC1	3.49% [at 146 µM] (inactive)
c1ccc2c(c1)COC1(CCNC1)CN2CC1CCCC1 (configuration not stated)	0.378% [at 146 µM] (inactive)
COc1ccc(C(=O)N2CCc3nc(C4CC4)nc(-c4ccc(Cl)cc4)c3C2)cc1	-10.3% (inactive)
CN(C)CCCC(=O)N1Cc2ccccc2CC2(CCCCN2CC2CCNCC2)C1 (configuration not stated)	-16.9% (inactive)
O=C(c1ccccc1F)N1CCc2nc(C3CC3)nc(-c3ccc(Cl)cc3)c2C1	-19.9% (inactive)
C[S+](=O)([O-])N1Cc2ccccc2CC2(CCCCN2CC2CCNCC2)C1 (configuration not stated)	-4.91% (inactive)
O=C1NCc2ccccc2CC12CCCN2Cc1cccc(O)c1 (configuration not stated)	-11.9% [at 146 µM] (inactive)
Cc1noc(C)c1C(=O)N1CCN(c2ccc(Cl)nn2)C(=O)C1	-19.1% [at 146 µM] (inactive)
NCC(=O)N1Cc2ccccc2CC2(CCN(CC3CCNC3)C2)C1 (configuration not stated)	-0.295% [at 146 µM] (inactive)
O=c1n(-c2ccc(Cl)cc2)nc2n1CCN([S+](=O)([O-])c1ccccc1)C2	-12.1% (inactive)
CN1CC(=O)N(C2CCCNC2)Cc2c(NC3CCCCC3)ncnc21 (configuration not stated)	-25.8% (inactive)
N#Cc1ccc(CN2CCC3(CN[S+](=O)([O-])c4cnccc4O3)C2)cc1 (configuration not stated)	-8.17% (inactive)
O=C(N1CCCC1)N1CCN(c2ccc(Cl)nn2)C(=O)C1	-13.1% [at 146 µM] (inactive)
Cc1cc(C(=O)NC2CCCC2)c2c(C3CCNC3)noc2n1 (configuration not stated)	-14.7% [at 146 µM] (inactive)
O=C(O)CCC(=O)N1Cc2ccccc2CC2(CCCN2Cc2cccnc2)C1 (configuration not stated)	1.74% (inactive)
NCC(=O)N1CCC2(CC1)CN(C(=O)Cc1cccc(Cl)c1)CCO2	-12.9% (inactive)
O=Cc1ccccc1-c1cncc(C(=O)O)c1	-24.3% [at 146 µM] (inactive)

Structure (SMILES)	activity change, negative = inhibition
Nc1ccccc1CN1CCCC2(Cc3ccccc3CNC2=O)C1 (configuration not stated)	-0.583% [at 146 µM] (inactive)
CN1CC(=O)N(C2CCNCC2)Cc2c1ncnc2N1CCCCC1	-12.3% (inactive)
O=C1NC(=NC2CCCC2)C2(CCN(CC3CC3)C2)N1c1cccnc1 (configuration not stated)	-31.3% (inactive)
O=Cc1cccc(N2CCN(C(=O)c3ccc4c(c3)OCO4)CC2=O)c1	-7.4% [at 146 µM] (inactive)
CN1CC(=O)N(C2CCNC2)Cc2c(NCC3(O)CCCCC3)ncnc21 (configuration not stated)	-12.9% (inactive)
Cc1ccc(-c2ccccc2C=O)cc1Cl	-17% [at 146 µM] (inactive)
Fc1ccc(OC2CN(CC3CC3)C2)cc1F	-14% [at 233 µM] (inactive)
CN1CC(=O)N(C2CCCNCC2)Cc2c1ncnc2N1CCSCC1 (configuration not stated)	4.09% (inactive)
CN1CC(=O)N(C2CCCNCC2)Cc2c(NCCc3ccccc3F)ncnc21 (configuration not stated)	-27.6% (inactive)
O=Cc1ccc(-c2cccc(O)c2)cc1	-2.91% [at 233 µM] (inactive)
CC(C)NC(=O)NC1CC2(CCN(Cc3ccc(O)cc3)CC2)c2ccccc21 (configuration not stated)	-17.3% (inactive)
COc1ccc(CC(=O)N2Cc3ccccc3CC3(CCN(CC4CCNC4)C3)C2)cc1 (configuration not stated)	8.23% (inactive)
CN1CC(=O)N(C2CCNCC2)Cc2c1ncnc2N1CCc2ccccc2C1	-21.4% (inactive)
COc1cccc(N2C(=O)NC(=NC3CCCCC3)C23CCN(C(=O)c2ccccc2OC)C3)c1 (configuration not stated)	-28.5% (inactive)
CN1CC(=O)N(C2CCCNCC2)Cc2c1ncnc2N1CCN(Cc2ccccc2)CC1 (configuration not stated)	9.67% (inactive)
CCCN1CCC2(Cc3ccccc3CN(C(=O)CCCC(=O)O)C2)C1 (configuration not stated)	-22.9% (inactive)
CC(CO)Nc1ncnc2c1CN(C1CCCNC1)C(=O)CN2C (configuration not stated)	-22.8% [at 146 µM] (inactive)
C[S+](=O)([O-])N1CC2(CCN(Cc3ccc(Cl)cc3)C2)Cc2ccccc21 (configuration not stated)	-31.4% [at 146 µM] (inactive)

Source: PubChem BioAssay AID1671192 (National Center for Advancing Translational Sciences (NCATS), 2021)
